The sample as a whole holds a higher share of hits than the screen did.
ST2 IL33 inh: inhibitors of human ST2 (IL1RL1) binding to IL-33, primary screen, biochemical, AlphaLISA. inhibition, % for hits at 17 µM. Interleukin-1 receptor-like 1 (Homo sapiens), Q01638. AlphaLISA ST2-Fc/biotin-IL-33 interaction, 1 h. 2.3% of 78,000 active; in the data active means inhibition above about 30%
Target sequence (Q01638 whole entry, looked up): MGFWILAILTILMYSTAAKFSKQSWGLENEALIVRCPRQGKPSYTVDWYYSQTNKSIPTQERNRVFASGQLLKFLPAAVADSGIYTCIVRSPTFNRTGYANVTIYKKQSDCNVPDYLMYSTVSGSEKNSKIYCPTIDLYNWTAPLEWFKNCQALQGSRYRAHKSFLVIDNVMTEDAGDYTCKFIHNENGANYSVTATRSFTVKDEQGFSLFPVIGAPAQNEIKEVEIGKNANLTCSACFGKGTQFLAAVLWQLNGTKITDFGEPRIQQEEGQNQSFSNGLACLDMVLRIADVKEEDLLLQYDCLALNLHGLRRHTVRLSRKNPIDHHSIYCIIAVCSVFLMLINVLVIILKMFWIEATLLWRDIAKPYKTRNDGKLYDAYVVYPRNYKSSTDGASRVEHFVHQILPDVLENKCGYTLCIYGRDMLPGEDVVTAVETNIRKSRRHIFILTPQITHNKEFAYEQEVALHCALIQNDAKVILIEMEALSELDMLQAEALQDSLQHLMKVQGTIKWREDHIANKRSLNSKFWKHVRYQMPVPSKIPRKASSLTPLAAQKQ
Starred values were filed as active, the others as inactive; i = inactive.

SMILES	ST2 IL33 inh
Cc1nn(C)cc1C(C)Nc1nc2nonc2nc1N1CCCCC1 (stereo not drawn)	i
CCOc1ccccc1N1CCN(C(=O)Nc2cccc(Cl)c2)CC1	i
CCSc1nc2c(c(=O)[nH]1)C(c1ccncc1)C(C(=O)OC(C)C)=C(C)N2 (stereo not drawn)	i
COc1ccc(C2CC(c3ccccc3)=NN2C(=O)c2ccc(F)cc2)cc1 (stereo not drawn)	i
COc1cccc(OCC(O)CN2CCOCC2)c1 (stereo not drawn)	i
COc1ccc(N2CC(NC(=O)c3ccc(Br)o3)CC2=O)cc1 (stereo not drawn)	31.0%*
NS(=O)(=O)c1ccc(N=Cc2ccc(Br)cc2)cc1	i
CCCn1cnc2c1CN(S(=O)(=O)c1ccc(OC)cc1)[C@H](C(=O)OC)C2	i
O[C@@H]1C[C@@H](c2nc(-c3ccccc3)no2)N(Cc2cc3ccccc3o2)C1	i
Cc1ccc(N2NC(=O)/C(=C/c3ccc(-c4cccc([N+](=O)[O-])c4)o3)C2=O)cc1C	61.0%*
CC(C)NC(=O)NC[C@H]1O[C@@H](CO)[C@@H](O)[C@H]1N1CCN(c2cccc(C(F)(F)F)c2)CC1	44.0%*
CCc1ccccc1NC(=O)CSc1nc2ccccc2c(=O)n1CCc1ccccc1	i
Cc1c(-c2n[nH]c(=O)n2[C@@H](C)c2ccc(Cl)cc2)cnn1C	i
CCc1cccc(C)c1NC(=O)c1cc2ccccc2o1	i
COC(=O)c1cccc(NC(=S)N[C@H]2CO[C@H]3[C@@H]2OC[C@H]3OC(=O)NC2CCCCC2)c1	i
COc1ccc(Nc2cc(C)nc(Nc3ccc(NC(=O)CCC4CCCC4)cc3)n2)cc1	30.0%*
Cc1ccccc1C(=O)N1CCN(c2ccc([N+](=O)[O-])c(NC(C)c3ccccc3)c2)CC1 (stereo not drawn)	38.0%*
O=C(CC[C@@H]1CNC(=O)[C@@H]2C[C@H](NC(=O)Nc3ccc(F)cc3F)CN12)NCc1ccc(F)cc1	71.0%*
Cc1sc2ncnc(Nc3ccccc3Cl)c2c1C	i
O=C(CC[C@@H]1CNC(=O)[C@@H]2C[C@H](NC(=S)Nc3ccc(Cl)cc3)CN12)NC1CC1	i
c1ccc(CN2CC[C@H](c3nnc(-c4cccnc4)o3)C2)cc1	34.0%*
Cc1ccc(C(=O)N2CCCC2)cc1[N+](=O)[O-]	i
COc1ccc(OC)c(C2CCN(c3cc(OC)ncn3)C2)c1 (stereo not drawn)	i
Cc1ccc([C@@H]2Nc3ccc(C(=O)O)cc3[C@@H]3C=CC[C@@H]32)cc1	34.0%*
CCC(C(=O)Nc1ccc2c(c1)OCO2)c1ccccc1 (stereo not drawn)	i
SMILES	ST2 IL33 inh
O=[N+]([O-])c1cc(Cl)c2cccnc2c1O	i
O=C(CNS(=O)(=O)c1cccs1)NC1CCCc2ccccc21 (stereo not drawn)	i
Cc1nn(Cc2ccccc2)c(C)c1NC(=O)c1cc(-c2cccs2)on1	i
Cc1cc(Cl)ccc1OC(C)C(=O)Nc1c(Cl)cccc1Cl (stereo not drawn)	i
Cc1ccc(N=Cc2cc(C)cc([N+](=O)[O-])c2O)c(Cl)c1	30.0%*
CCOC(=O)c1cc2cc(Br)ccc2oc1=O	i
O=C1N=C(N2CCOCC2)S/C1=C/c1ccc(Cl)cc1	i
CC(C)c1ccc(NC2CCCN(C(=O)c3ccc(Cn4cnnn4)cc3)C2)cc1 (stereo not drawn)	i
COc1ccc(Cl)cc1C(=O)Nc1ccc(Nc2nc(C)cc(N(C)C)n2)cc1	33.0%*
CN1CCN([C@H]2CN(Cc3cc(C(C)(C)C)ccc3O)C[C@@H]2O)CC1	i
Cc1cc(CN2C(=O)C(=O)c3ccccc32)c(C)cc1CN1C(=O)C(=O)c2ccccc21	i
Cc1ccc(C2CC(C(F)(F)F)n3ncc(C(=O)Nc4ccc(C(C)O)cc4)c3N2)cc1 (stereo not drawn)	i
Cc1ccc(Nc2nc(-c3ccc(O)c(O)c3)cs2)nc1	42.0%*
CC1CC(Nc2ccccc2)c2ccccc2N1C(=O)c1ccc(F)cc1 (stereo not drawn)	i
Cn1c(SCC(=O)N2CCCc3ccccc32)nc2c([nH]c3ccccc32)c1=O	i
CN1C[C@@H](NC(=O)c2cccnc2)C[C@H]1c1nc(-c2ccc(Cl)cc2)no1	i
COc1ccc(C)cc1NS(=O)(=O)c1ccc(OC)c(OC)c1	i
COc1ccc(-n2c(N)c(C#N)c3nc4ccccc4nc32)cc1	i
COc1ccc(Cl)cc1NC(=O)c1cnccn1	i
COc1cc([N+](=O)[O-])ccc1NC(=O)C(C)(C)Oc1ccc(Cl)cc1	30.0%*
Cn1c(=O)c2c(nc(Oc3ccccc3)n2C)n(C)c1=O	i

Assay outcomes: PubChem, Paczesny and Yang Labs, IUPUI and University of Michigan
